In all, about 360,000 compounds went through this assay and about 3,500 (0.97%) were called active.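 The calls were made as follows: active = activation above a per-plate cutoff, the mean activation of sample wells on that plate plus 3 SD (cut at about 8% in these data); inactive = the rest.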 Shown is part of a subset that was picked to be rich in actives.
Biological target: Melanocortin receptor 4 (Homo sapiens) (UniProt P32245)
Assay: MC4R agonists recruiting beta-arrestin, primary screen, cell-based, luminescence, agonist arm of biased-ligand search (AID 540308)
Conditions: U2OS MC4R beta-arrestin complementation, at 8.9 µM, active compounds read high, percent of melanotan II response, DMSO zero

Chain of Melanocortin receptor 4 (Homo sapiens) (P32245 whole entry, looked up): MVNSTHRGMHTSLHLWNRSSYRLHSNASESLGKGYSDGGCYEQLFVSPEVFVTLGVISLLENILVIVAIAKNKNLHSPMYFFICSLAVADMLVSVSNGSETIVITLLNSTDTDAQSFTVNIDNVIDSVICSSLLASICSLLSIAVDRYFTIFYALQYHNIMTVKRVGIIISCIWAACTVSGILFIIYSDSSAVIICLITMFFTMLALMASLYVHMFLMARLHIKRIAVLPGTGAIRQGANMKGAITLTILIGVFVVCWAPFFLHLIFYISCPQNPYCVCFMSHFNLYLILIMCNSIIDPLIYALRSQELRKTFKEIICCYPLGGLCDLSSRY

Question: For `O=C(O)c1ccccc1-c1cccc2nncn12`, which activation is on record?
Answer: 1.15% (inactive)

Question: With `COc1ccc(NC(=O)c2sc(=O)n(Cc3ccc(S(=O)(=O)N(C)C)cc3)c2C)cc1` as the compound, how does the activation read?
Answer: -1.44% (inactive)

Question: How did the activation turn out when `Cn1c(Nc2ccc(F)cc2)nc2cc(-c3ccsc3)sc2c1=O` was run?
Answer: 2.85% (inactive)

Question: With `CCN(CC)C(=O)C1CCCN(Cc2cccc(Cl)c2)C1` (centres undefined) as the compound, how does the activation read?
Answer: -1.07% (inactive)

Question: `COc1c(C)cc(C(O)c2ncc(-c3cccc(C(F)(F)F)c3)[nH]2)cc1C` (centres undefined) was tested. Which activation did it give?
Answer: 2.23% (inactive)

Question: How did the activation turn out when `Clc1ccccc1Nc1nc(NCc2cccs2)nc2ccsc12` was run?
Answer: 15.7% (active)

Question: For `NC(c1ccccc1)c1csc(NC(=O)Nc2cccc(C(F)(F)F)c2)n1` (centres undefined), which activation is on record?
Answer: 7.09% (inactive)

Question: With `CN(C(=O)CN1CCN(c2cc(-c3ccc(OCc4ccccc4)cc3)ncn2)CC1)c1ccccc1` as the compound, how does the activation read?
Answer: -0.62% (inactive)

Question: `O=C(Nc1ccc(F)cc1)Nc1nnc([C@H]2C[C@H](O)[C@@H](CO)O2)s1` was tested. Which activation did it give?
Answer: 0.21% (inactive)

Question: With `Cc1cc(-c2nc(C)c(-c3nnc(SCC(=O)Nc4ccccc4)n3C)s2)no1` as the compound, how does the activation read?
Answer: -2.39% (inactive)

Question: How did the activation turn out when `Cc1ccc(S(=O)(=O)NCCC(=O)NCc2ccc(Cl)cc2)cc1C` was run?
Answer: -1.43% (inactive)

Question: How did the activation turn out when `Cc1ccc(NC(=O)c2sc3nc(N)c(C#N)cc3c2N)cc1` was run?
Answer: 7.55% (inactive)

Question: `CSc1ncccc1C(=O)Nc1nc2ccc(F)cc2s1` was tested. Which activation did it give?
Answer: -1.02% (inactive)

Question: `COc1ccc(C(C)C)cc1-c1ccc2nncn2c1` was tested. Which activation did it give?
Answer: 0.08% (inactive)

Question: For `COc1ccc(C2CC(c3cccc(OC)c3)=NN2c2ccc(S(N)(=O)=O)cc2)cc1` (centres undefined), which activation is on record?
Answer: -0.4% (inactive)

Question: Which activation does the source give for `CC(C)c1ccc(CC(=O)N2CCC2(C)C(=O)NS(=O)(=O)c2ccc(C(C)(C)C)cc2)cc1` (centres undefined) here?
Answer: 0.36% (inactive)

Question: `Cc1nc(C(F)(F)F)ccc1C(=O)N1CCC1(C)C(=O)NS(=O)(=O)c1ccccc1` (centres undefined) was tested. Which activation did it give?
Answer: -2.41% (inactive)

Question: With `CCc1nc2c(OCc3ccccc3)cccn2c1N(C)C(=O)c1ccco1` as the compound, how does the activation read?
Answer: -0.58% (inactive)

Question: With `Cc1c(C#N)c(NC(=O)c2ccccc2)n(Cc2ccccc2)c1C` as the compound, how does the activation read?
Answer: 1.54% (inactive)

Question: With `Cc1ccc(-n2c(SCC(=O)NCCC3=CCCCC3)nc3n[nH]c(C)c3c2=N)cc1Cl` as the compound, how does the activation read?
Answer: 18.2% (active)

Question: `CC(C)(C)OC(=O)N1CCC(NC(=O)c2[nH]cnc2C(=O)N[C@@H](Cc2ccccc2)C(=O)OCc2ccccc2)CC1` was tested. Which activation did it give?
Answer: 17.8% (active)

Question: How did the activation turn out when `CC(=O)Nc1cccc(-c2cc(NC(C)=O)c3ncc(-c4ccccc4)n3c2)c1` was run?
Answer: 6.05% (inactive)

Question: For `CCOC(=O)C1=C(O)/C(=C/c2ccc(OCC(=O)Nc3ccc(C)cc3)cc2)N=C1C`, which activation is on record?
Answer: 16.8% (active)

Question: For `CCOc1ccc(/C=N/NC(=O)C(C)Sc2ccccn2)cc1OCC` (centres undefined), which activation is on record?
Answer: 2.39% (inactive)

Question: With `COc1ccc(S(=O)(=O)NC(=O)C2(C)CCN2C(=O)COc2ccc(Cl)cc2)cc1` (centres undefined) as the compound, how does the activation read?
Answer: -1.47% (inactive)

Question: How did the activation turn out when `O=C(COc1ccc(/C=N/NC(=O)c2ccc(O)cc2)cc1)Nc1ccc([N+](=O)[O-])cc1` was run?
Answer: 2.23% (inactive)

Question: With `Cc1cc(OCc2cc(C(=O)NCc3cc(C(C)C)no3)no2)cc(C)c1Cl` as the compound, how does the activation read?
Answer: 10% (active)

Question: `COC(=O)c1sccc1NC(=O)c1cc(OC)c(OC)c(OC)c1` was tested. Which activation did it give?
Answer: 10.6% (active)

Question: `COc1ccc(/C=N/NC(=O)Nc2ccc3nsnc3c2)c(OC)c1` was tested. Which activation did it give?
Answer: 13.5% (active)

Question: Which activation does the source give for `Cc1cc(NS(=O)(=O)c2ccc(NC(=O)c3cccc(OC(F)F)c3)cc2)nc(C)n1` here?
Answer: 0.09% (inactive)

Question: `COc1cccc(NC(=O)C2(C)CCN2Cc2ccccc2Cl)c1` (centres undefined) was tested. Which activation did it give?
Answer: 2.88% (inactive)

Question: With `O=C(c1cc(-c2cccc(O)c2)on1)N1CCc2ccccc2C1` as the compound, how does the activation read?
Answer: 11.5% (active)

Question: `COc1ccccc1CC1(C)C(=O)Nc2ccc(OC(F)(F)F)cc21` (centres undefined) was tested. Which activation did it give?
Answer: 4.13% (inactive)

Question: With `CCOC(=O)C1(C)CCCN(C(=O)c2ccc(N(C)C)cc2)C1` (centres undefined) as the compound, how does the activation read?
Answer: -1.51% (inactive)

Question: With `COc1cc2ccccc2cc1C(=O)Nc1ccncc1` as the compound, how does the activation read?
Answer: -0.89% (inactive)

Question: `COc1ccc(C(CCNCc2ccccc2F)c2ccc(F)cc2)cc1` (centres undefined) was tested. Which activation did it give?
Answer: 2.17% (inactive)

Question: For `CCOC(=O)c1c(-c2ccccc2)oc2cc(Br)c(O)c(C=O)c12`, which activation is on record?
Answer: 48% (active)

Question: How did the activation turn out when `COc1cncc(-c2cnc3sc(NCCc4ccccn4)nn23)c1` was run?
Answer: -0.85% (inactive)

Question: How did the activation turn out when `CCCCc1ccc(S(=O)(=O)NC(=O)C2(C)CCN2C(=O)c2c(C)noc2C)cc1` (centres undefined) was run?
Answer: -2.14% (inactive)

Question: How did the activation turn out when `COc1ccc(Nc2ncnc3sc(-c4ccccc4)cc23)c(OC)c1` was run?
Answer: 10.6% (active)

Question: For `CCCC/C=C/c1cccc2nncn12`, which activation is on record?
Answer: 0.76% (inactive)

Question: Which activation does the source give for `CCC(=O)c1ccc(OCC(=O)Nc2ccc(N3CCCCC3)cc2)cc1` here?
Answer: 3.06% (inactive)

Question: `COc1ccc2nc(NC(=O)c3ccc(Br)s3)sc2c1` was tested. Which activation did it give?
Answer: 16.2% (active)

Question: For `O=C(NCCO)c1cccc(-c2cccc3nccn23)c1`, which activation is on record?
Answer: -1.27% (inactive)

Question: Which activation does the source give for `Cc1cc(Cl)ccc1-c1nc(NCCN(C)C)nc2ccsc12` here?
Answer: -0.54% (inactive)

Question: Which activation does the source give for `Cc1ccc(Nc2nnc(SC(C)C(=O)NC3CC3)s2)cc1` (centres undefined) here?
Answer: 1.11% (inactive)

Question: Which activation does the source give for `COc1ccc(S(=O)(=O)N2CCCCC2c2cc(C(=O)NCc3ccc(F)cc3)no2)cc1` (centres undefined) here?
Answer: -0.38% (inactive)

Question: For `COc1ccc(OC)c(NC(=O)C2(C)CCN2C(=O)Cc2ccccc2)c1` (centres undefined), which activation is on record?
Answer: -0.64% (inactive)

Question: For `CS(=O)(=O)c1cccc(-c2ccc3nncn3c2)c1`, which activation is on record?
Answer: 0.6% (inactive)

Question: How did the activation turn out when `COc1cccc(CNc2nc3cc(-c4csc5ccccc45)sc3c(=O)n2C)c1` was run?
Answer: 6.53% (inactive)

Question: With `Cc1nn2cc(-c3ccc(Cl)cc3)cnc2c1Br` as the compound, how does the activation read?
Answer: 13.2% (active)

Question: For `COc1cccc(-c2cc(NC(C)=O)c3ncc(-c4cccc(C(C)=O)c4)n3c2)c1`, which activation is on record?
Answer: 3% (inactive)

Question: Which activation does the source give for `Nc1nnn(CC(=O)N/N=C/c2ccccc2)n1` here?
Answer: -0.81% (inactive)

Question: For `c1cc(-c2ccc3[nH]ccc3c2)n2ccnc2c1`, which activation is on record?
Answer: -0.92% (inactive)

Question: `CC(=O)Nc1cccc(-c2ccnc3c2CC(C)(C(=O)NCc2ccccc2)O3)c1` (centres undefined) was tested. Which activation did it give?
Answer: -1.6% (inactive)

Question: For `Cc1ccc(S(=O)(=O)N(C)CC(=O)OCC(=O)Nc2ccccc2)cc1`, which activation is on record?
Answer: -2.23% (inactive)

Question: For `COc1ccc(-c2cc(NC=O)c3ncc(-c4cccc(C(=O)N(C)C)c4)n3c2)c(OC)c1`, which activation is on record?
Answer: 5.89% (inactive)

Question: Which activation does the source give for `COc1ccccc1N1CCN(C(=O)C(=O)N/N=C/c2ccccc2F)CC1` here?
Answer: -3.16% (inactive)

Question: How did the activation turn out when `COCc1cccc(-c2csc(C(O)c3ccc(F)cc3)n2)c1` (centres undefined) was run?
Answer: -0.9% (inactive)

— PubChem BioAssay AID540308 (The Scripps Research Institute Molecular Screening Center, 2011)
